Measured values from PubChem BioAssay (NCATS).
Results filed as inconclusive are left out. Entries that show only a call come without a potency. Calls of active or inactive are those of the source. Unless noted, calls come from the whole dose curve; as a rule, active = well fitted curve in the direction sought with a large enough effect; inconclusive = small, poorly fitted or top-dose-only effect, or another doubt; inactive = no such curve, though single readings can be large; an effect the other way counts as inactive or inconclusive.

Assays:
[1] = AP1 Signaling Pathway (AID 357; active = well fitted curve in either direction with a large enough effect, not every such curve was filed as active;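 note: ME-180 reporter cells stimulated with EGF at its EC50 level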)
Method in brief: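 Beta-lactamase reporter under AP-1 response element, ME-180 background. Stimulus: EC50 EGF. Compound exposure 5 h, 37 °C. Detection: CCF4, 2.5 h RT, 460/530 nm. Values: AC50 from titration.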

[2] = molecular target: Cytochrome P450 1A2 (Homo sapiens) (UniProt P05177); assay: p450-cyp1a2 (AID 410; calls by dose curve)
Method in brief: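 Human CYP1A2 (20nM) demethylated Luciferin-ME at its Km (100uM) in 100mM KPO4. After 10 min compound preincubation, NADPH regeneration ran the reaction 60 min at room temperature. Luciferin was read by luminescence, normalized to 57 uM furafylline.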

[3] = NFAT Signaling Pathway (AID 444; active = well fitted curve in either direction with a large enough effect, not every such curve was filed as active;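 note: carbachol stimulus at about its EC50 of 1 µM final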); conditions: Jurkat NFAT-bla M1, carbachol, beta-lactamase ratio, 5 h; at 17.2 µM (top of the series) unless noted
Method in brief: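 Jurkat cells carrying an NFAT-driven β-lactamase reporter and co-transfected muscarinic M1 receptor were treated with compound plus carbachol (1 uM final, an EC50 level) for 5 h at 37 °C. CCF4 loading followed for 1 h at RT; 460/530 nm ratio gave %activity.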

[4] = Stat Signaling Pathway (AID 446; active = well fitted curve in either direction with a large enough effect, not every such curve was filed as active;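 note: ME-180 cervical cancer cells given 40 pM IL-6 alongside compound; SIE-controlled beta-lactamase reporter measured as 460/530 nm FRET emission ratio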)
Method in brief: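 ME-180 cells carrying a SIE-driven beta-lactamase reporter are stimulated with 40 pM IL-6 for 5 h at 37C in the presence of compound. The 460/530 nm FRET substrate ratio is read after 2.5 h at RT. Data are normalised to 300 pM IL-6 and to 125 nM JAK inhibitor controls.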

[5] = molecular target: Glucocorticoid receptor (Homo sapiens) (UniProt P04150); assay: GR-GFP Redistribution (AID 450;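 active = compounds whose dose series gives a full or clear partial fitted curve of increased nuclear translocation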; note: potency is the fitted concentration of half-maximal effect); conditions: U2OS GR-GFP nuclear translocation, laser cytometry, 2 h
[6] = molecular target: Glucocorticoid receptor (Homo sapiens) (UniProt P04150); assay: GR-EFC Redistribution (AID 451; calls by dose curve; note: potency is the fitted concentration of half-maximal effect); conditions: CHO-K1 GR-EFC translocation, beta-gal luminescence, 2 h
Method in brief: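 CHO-K1 cells stably expressing nuclear-localized β-gal enzyme acceptor and GR fused C-terminally to the enzyme donor fragment; ligand-driven nuclear translocation restores β-gal by complementation. Compounds titrated up to 46 uM final, 2 h at 37 °C; luminescence read.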

[7] = molecular target: Mitogen-activated protein kinase 10 (Mus musculus) (UniProt Q61831); assay: JNK3 AlphaScreen Assay (AID 530; active = well fitted curve in either direction with a large enough effect, not every such curve was filed as active;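 note: kinase came from lysate of stimulated human HepG2 cells; signal reports phosphorylation of biotinylated GST-cJun 1-79 at Ser73 with 10 µM ATP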)
Method in brief: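 JNK3 came from HepG2 lysates pre-activated with IL-1beta and TNF-alpha and phosphorylated biotinylated GST-cJun (1-79) at 10 uM ATP, pH 7.6, room temperature. Compounds were titrated. AlphaScreen signal used anti-phospho-cJun (Ser73) antibody.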

[8] = molecular target: 3',5'-cyclic-AMP phosphodiesterase 4B (Homo sapiens) (UniProt Q07343); assay: qHTS Assay for Inhibitors of PDE-IV (AID 607; active = well fitted activation curve with a large enough effect in the main read-out, with a control signal flat, not every such curve was filed as active)
Method in brief: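 HEK293 ACTOne cells with CNG channel (1000/well), endogenous PDE4; membrane potential dye, compounds up to 22.9 uM final. Fluorescence Ex 535/Em 590; RO 20-1724 (100 uM final) as reference.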

[9] = qHTS Assay for Lipid Storage Modulators (AID 1519; calls by dose curve); conditions: Drosophila S3 cells, BODIPY lipid droplet/cell ratio, laser cytometry, cells loaded with oleic acid; for activity change, negative = inhibition: at 25.7 µM (top of the series)
Method in brief: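 Cells seeded at 5,000 per well were treated with compounds over a concentration series and loaded with oleic acid (400 uM, as added). Lipid droplet fluorescence (488 nm excitation, 500-530 nm channel) was read by laser-scanning cytometry and normalized to 20 uM Triacsin C.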

[10] = molecular target: ATP-dependent 6-phosphofructokinase (Trypanosoma brucei brucei) (UniProt O15648); assay: qHTS Assay to Find Inhibitors of T. brucei phosphofructokinase: hit validation (AID 492961);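 note: luminescence reports ADP formed as PFK phosphorylates fructose-6-phosphate with ATP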
Method in brief: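 Reaction: 0.1 M triethanolamine pH 8.0, 5 mM MgCl2, F6P 0.5 mM, ATP 0.1 mM, PFK 1.25 nM, 45 min RT. Read-out: ADP-Glo luminescence. Analysis: concentration-response fits, classed by r2 and efficacy.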

[11] = molecular target: Ubiquitin carboxyl-terminal hydrolase 1 (Homo sapiens) (UniProt O94782); assay: Inhibitors of USP1/UAF1: Pilot qHTS (AID 504865);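 note: rhodamine fluorescence freed from ubiquitin-rhodamine substrate followed over time; top concentration of the series differs between compounds; nearly all actives have a fitted effect of over 35% in size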
Method in brief: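 Deubiquitinase activity followed as kinetic rhodamine fluorescence release from 150 nM Ub-Rho. 1 nM USP1/UAF1 with compound, after 15 min room-temperature preincubation, in HEPES pH 7.8 buffer containing TCEP, EDTA, BSA and Tween-20.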

[12] = molecular target: Luciferin 4-monooxygenase (Photinus pyralis) (UniProt P08659); assay: Biochemical firefly luciferase enzyme assay for NPC (AID 624030);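 note: purified P. pyralis luciferase at 10 nM with luciferin and ATP substrate; nearly all actives have a fitted effect of over 70% in size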
Method in brief: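 Counter-screen for direct inhibition of the luciferase enzyme by approved-drug library compounds, run at 10 nM enzyme in 50 mM Tris acetate (final). Luminescence was read within 5 min of enzyme-buffer addition and normalized to PTC124 versus DMSO (0%).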

[13] = qHTS profiling for inhibitors of Plasmodium falciparum proliferation (AID 504749); note: nearly all actives have a fitted effect of over 60% in size; conditions: P. falciparum in erythrocytes, SYBR Green DNA, 72 h, at 12.8 µM (top of the series)
Method in brief: (§1)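 P. falciparum-infected erythrocytes (0.3% parasitemia, 2.5% hematocrit final) were exposed to compounds for 72 h at 37 C in 5% CO2, then lysed with SYBR Green buffer overnight at room temperature; parasite DNA fluorescence was normalized to artemisinin and DMSO controls.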

[14] = system: CP191; assay: as above; conditions: P. falciparum in erythrocytes, SYBR Green DNA, 72 h; series mostly up to 12.8 µM
Method in brief: as §1

[15] = system: CP217; assay: as above; conditions: P. falciparum in erythrocytes, SYBR Green DNA, 72 h; series mostly up to 12.8 µM
Method in brief: as §1

[16] = system: CP250; assay: as above; conditions: P. falciparum in erythrocytes, SYBR Green DNA, 72 h; series mostly up to 12.8 µM
Method in brief: as §1

[17] = system: CP256; assay: as above; conditions: P. falciparum in erythrocytes, SYBR Green DNA, 72 h; series mostly up to 12.8 µM
Method in brief: as §1

[18] = system: FAB9; assay: as above; conditions: P. falciparum in erythrocytes, SYBR Green DNA, 72 h; series mostly up to 12.8 µM
Method in brief: as §1

[19] = system: JCK; assay: as above; conditions: P. falciparum in erythrocytes, SYBR Green DNA, 72 h; series mostly up to 12.8 µM
Method in brief: as §1

[20] = S16 Schwann cell PMP22 intronic element firefly luciferase assay (AID 624032); note: nearly all actives have a fitted effect of over 30% in size
Method in brief: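 Rat S16 Schwann cells stably carrying a PMP22 intronic element-driven Fluc reporter were seeded overnight, then exposed to compounds for 24 h at 37 °C. Luminescence was normalized to PTC124 (positive control) and DMSO (0% activity).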

[21] = measured here: cell count channel max response
[22] = measured here: lipid channel max response

Sequence of 3',5'-cyclic-AMP phosphodiesterase 4B (Homo sapiens) (Q07343 whole entry, looked up): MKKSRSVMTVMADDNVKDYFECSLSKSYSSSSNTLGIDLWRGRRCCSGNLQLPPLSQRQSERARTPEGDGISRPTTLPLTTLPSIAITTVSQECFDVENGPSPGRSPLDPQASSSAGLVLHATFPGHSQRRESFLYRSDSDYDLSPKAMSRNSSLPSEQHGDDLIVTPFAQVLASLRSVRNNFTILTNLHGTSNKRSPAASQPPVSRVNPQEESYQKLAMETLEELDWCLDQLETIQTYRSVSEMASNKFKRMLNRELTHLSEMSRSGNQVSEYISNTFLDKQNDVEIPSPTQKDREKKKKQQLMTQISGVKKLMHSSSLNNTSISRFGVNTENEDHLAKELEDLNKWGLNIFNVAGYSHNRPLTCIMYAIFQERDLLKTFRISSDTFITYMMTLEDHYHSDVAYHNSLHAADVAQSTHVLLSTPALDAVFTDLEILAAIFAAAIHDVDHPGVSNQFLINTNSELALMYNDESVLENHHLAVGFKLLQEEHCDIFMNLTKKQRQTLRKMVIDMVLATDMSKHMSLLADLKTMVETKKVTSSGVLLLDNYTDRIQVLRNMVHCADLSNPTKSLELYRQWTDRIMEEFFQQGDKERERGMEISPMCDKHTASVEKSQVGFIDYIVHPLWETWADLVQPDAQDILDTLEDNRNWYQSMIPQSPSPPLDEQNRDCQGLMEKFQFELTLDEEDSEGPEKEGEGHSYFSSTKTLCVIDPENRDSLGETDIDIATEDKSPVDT
Sequence of Luciferin 4-monooxygenase (Photinus pyralis) (P08659 whole entry, looked up): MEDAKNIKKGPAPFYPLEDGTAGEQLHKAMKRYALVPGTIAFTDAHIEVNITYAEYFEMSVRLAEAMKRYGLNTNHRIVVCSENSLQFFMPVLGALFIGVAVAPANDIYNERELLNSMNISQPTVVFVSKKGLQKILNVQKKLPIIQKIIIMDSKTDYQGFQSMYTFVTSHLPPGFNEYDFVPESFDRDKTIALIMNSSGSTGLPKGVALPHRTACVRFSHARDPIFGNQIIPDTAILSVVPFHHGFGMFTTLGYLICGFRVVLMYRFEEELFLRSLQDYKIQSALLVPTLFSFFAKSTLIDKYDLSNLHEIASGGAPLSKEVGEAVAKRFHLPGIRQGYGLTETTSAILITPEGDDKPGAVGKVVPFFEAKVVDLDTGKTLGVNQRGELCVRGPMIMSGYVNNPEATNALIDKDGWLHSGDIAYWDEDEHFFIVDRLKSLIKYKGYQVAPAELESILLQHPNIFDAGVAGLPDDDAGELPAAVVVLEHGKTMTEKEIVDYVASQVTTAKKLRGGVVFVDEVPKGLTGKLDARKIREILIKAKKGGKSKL
Sequence of ATP-dependent 6-phosphofructokinase (Trypanosoma brucei brucei) (O15648 whole entry, looked up): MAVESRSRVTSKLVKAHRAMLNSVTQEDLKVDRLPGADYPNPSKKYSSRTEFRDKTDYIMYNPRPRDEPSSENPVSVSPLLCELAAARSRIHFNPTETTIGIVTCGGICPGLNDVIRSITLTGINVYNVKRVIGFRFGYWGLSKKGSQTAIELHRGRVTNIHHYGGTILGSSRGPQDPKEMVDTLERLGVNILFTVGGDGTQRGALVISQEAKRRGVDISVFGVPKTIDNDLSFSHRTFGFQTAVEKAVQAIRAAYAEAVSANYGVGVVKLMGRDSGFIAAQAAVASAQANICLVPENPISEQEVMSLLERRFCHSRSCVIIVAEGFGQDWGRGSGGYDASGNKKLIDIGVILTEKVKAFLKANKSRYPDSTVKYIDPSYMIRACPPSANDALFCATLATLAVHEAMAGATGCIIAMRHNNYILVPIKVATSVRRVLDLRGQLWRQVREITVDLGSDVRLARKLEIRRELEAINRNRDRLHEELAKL
Sequence of Glucocorticoid receptor (Homo sapiens) (P04150 whole entry, looked up, the tested form may be a part): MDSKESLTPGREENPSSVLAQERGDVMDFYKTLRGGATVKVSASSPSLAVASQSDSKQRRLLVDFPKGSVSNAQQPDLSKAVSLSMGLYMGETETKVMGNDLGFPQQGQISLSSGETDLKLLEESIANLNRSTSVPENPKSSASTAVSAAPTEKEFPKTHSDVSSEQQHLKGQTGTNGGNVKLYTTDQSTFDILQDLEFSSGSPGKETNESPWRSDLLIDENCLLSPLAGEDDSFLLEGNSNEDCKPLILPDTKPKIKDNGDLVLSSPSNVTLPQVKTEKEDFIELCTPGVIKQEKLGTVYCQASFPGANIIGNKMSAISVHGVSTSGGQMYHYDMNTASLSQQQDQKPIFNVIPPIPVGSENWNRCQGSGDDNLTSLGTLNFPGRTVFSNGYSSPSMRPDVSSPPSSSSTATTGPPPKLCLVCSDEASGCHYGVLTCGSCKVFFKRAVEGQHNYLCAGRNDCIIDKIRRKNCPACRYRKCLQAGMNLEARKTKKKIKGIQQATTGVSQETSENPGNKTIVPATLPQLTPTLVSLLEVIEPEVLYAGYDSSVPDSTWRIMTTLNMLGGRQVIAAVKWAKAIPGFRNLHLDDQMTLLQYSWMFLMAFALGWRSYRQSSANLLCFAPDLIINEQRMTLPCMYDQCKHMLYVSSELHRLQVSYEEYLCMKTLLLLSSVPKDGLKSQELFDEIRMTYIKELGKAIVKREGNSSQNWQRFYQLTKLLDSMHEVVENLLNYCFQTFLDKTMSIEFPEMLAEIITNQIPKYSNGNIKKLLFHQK
Sequence of Ubiquitin carboxyl-terminal hydrolase 1 (Homo sapiens) (O94782 whole entry, looked up): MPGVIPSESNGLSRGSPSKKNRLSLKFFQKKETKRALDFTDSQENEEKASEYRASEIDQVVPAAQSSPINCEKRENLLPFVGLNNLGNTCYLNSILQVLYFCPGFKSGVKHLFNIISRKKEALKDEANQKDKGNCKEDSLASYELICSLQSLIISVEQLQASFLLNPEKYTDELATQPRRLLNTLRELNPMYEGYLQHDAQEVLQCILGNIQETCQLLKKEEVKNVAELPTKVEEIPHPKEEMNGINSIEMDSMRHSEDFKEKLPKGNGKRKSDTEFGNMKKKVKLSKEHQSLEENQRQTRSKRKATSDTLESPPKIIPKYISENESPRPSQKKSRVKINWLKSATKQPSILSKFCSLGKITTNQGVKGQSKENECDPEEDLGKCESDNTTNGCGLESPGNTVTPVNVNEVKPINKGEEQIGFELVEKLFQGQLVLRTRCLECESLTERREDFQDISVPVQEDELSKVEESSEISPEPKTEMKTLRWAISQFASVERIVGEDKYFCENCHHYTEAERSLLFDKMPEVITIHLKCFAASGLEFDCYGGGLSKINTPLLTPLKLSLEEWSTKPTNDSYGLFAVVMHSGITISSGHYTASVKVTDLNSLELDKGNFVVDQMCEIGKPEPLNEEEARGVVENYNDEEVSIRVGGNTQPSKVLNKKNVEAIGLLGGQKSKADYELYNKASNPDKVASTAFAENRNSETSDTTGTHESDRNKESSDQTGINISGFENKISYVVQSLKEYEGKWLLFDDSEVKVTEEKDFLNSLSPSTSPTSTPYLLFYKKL
Sequence of Cytochrome P450 1A2 (Homo sapiens) (P05177 whole entry, looked up): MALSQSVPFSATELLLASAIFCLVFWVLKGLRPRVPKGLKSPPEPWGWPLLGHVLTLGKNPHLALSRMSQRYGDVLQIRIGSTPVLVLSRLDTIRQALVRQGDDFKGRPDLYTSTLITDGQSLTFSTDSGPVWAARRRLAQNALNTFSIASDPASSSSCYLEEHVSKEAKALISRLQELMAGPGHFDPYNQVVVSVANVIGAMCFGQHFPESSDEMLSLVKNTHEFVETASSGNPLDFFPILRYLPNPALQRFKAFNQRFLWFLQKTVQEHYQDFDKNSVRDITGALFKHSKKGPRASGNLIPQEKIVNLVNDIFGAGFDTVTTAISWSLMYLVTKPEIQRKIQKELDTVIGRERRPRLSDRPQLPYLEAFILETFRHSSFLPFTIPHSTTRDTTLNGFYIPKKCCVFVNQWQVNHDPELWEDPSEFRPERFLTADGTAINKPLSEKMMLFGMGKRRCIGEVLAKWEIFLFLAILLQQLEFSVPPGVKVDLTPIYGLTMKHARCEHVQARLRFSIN

## COc1ccc(C[C@@](C)(N)C(=O)O)cc1OC
[1]
  outcome: inactive
[2]
  Potency: inactive
[3]
  activity change, negative = inhibition: -8.96% (inactive)
[4]
  outcome: inactive
[5]
  Potency: > 20.6 µM (inactive)
[6]
  Potency: > 20.6 µM (inactive)
[7]
  Potency: inactive
[8]
  outcome: inactive
[9]
  activity change, negative = inhibition: -2.09% (inactive)
[9]; [21]
  max response: -10.3%
[9]; [22]
  max response: -12.4%
[10]
  outcome: inactive
[11]
  Potency: inactive
[12]
  Potency: inactive
[13]; parasite line A
  activity, negative = inhibition: 3.21% (inactive)
[13]; parasite line B
  activity, negative = inhibition: -23.5% (inactive)
[14]
  Potency: inactive
[15]
  Potency: inactive
[16]
  Potency: inactive
[17]
  Potency: inactive
[18]
  Potency: inactive
[19]
  Potency: inactive

## CN1CC[C@@]23c4ccccc4N[C@H]1[C@]21CCN(C)[C@@H]3Nc2ccccc21
[1]
  outcome: inactive
[2]
  Potency: inactive
[3]
  activity change, negative = inhibition: -9.09% (inactive)
[4]
  outcome: inactive
[5]
  Potency: > 20.6 µM (inactive)
[6]
  Potency: > 20.6 µM (inactive)
[7]
  Potency: inactive
[8]
  outcome: inactive
[9]
  activity change, negative = inhibition: -2.36% (inactive)
[9]; [21]
  max response: -9.01%
[9]; [22]
  max response: -11.8%
[11]
  Potency: inactive

## CC(=O)O[C@]1(C(C)=O)CC[C@@H]2[C@@H]3C=C(C)C4=CC(=O)CC[C@@]4(C)[C@H]3CC[C@]21C
[1]
  outcome: inactive
[2]
  Potency: inactive
[3]
  activity change, negative = inhibition: -7.69% (inactive)
[4]
  outcome: inactive
[5]
  Potency: 0.00312 µM (active)
[6]
  Potency: 0.0557 µM (active)
[8]
  outcome: inactive
[9]
  activity change, negative = inhibition: -3.56% (inactive)
[9]; [21]
  max response: -20.2%
[9]; [22]
  max response: -22%
[10]
  outcome: inactive
[12]
  Potency: inactive
[20]
  Potency: inactive
[13]; parasite line A
  activity, negative = inhibition: -0.563% (inactive)
[13]; parasite line B
  activity, negative = inhibition: 2.77% (inactive)
[14]
  Potency: inactive
[15]
  Potency: inactive
[16]
  Potency: inactive
[17]
  Potency: inactive
[18]
  Potency: inactive
[19]
  Potency: inactive

## CC(=O)[C@@]1(O)CC[C@H]2[C@H]3C[C@@H](C)C4=CC(=O)C=C[C@]4(C)[C@@]3(F)[C@@H](O)C[C@]21C
[1]
  outcome: inactive
[2]
  Potency: inactive
[3]
  activity change, negative = inhibition: 5.97% (inactive)
[4]
  outcome: inactive
[5]
  Potency: 0.00155 µM (active)
[6]
  Potency: 0.00821 µM (active)
[7]
  Potency: inactive
[8]
  outcome: inactive
[9]
  activity change, negative = inhibition: -6.74% (inactive)
[9]; [21]
  max response: -14.1%
[9]; [22]
  max response: -19.8%
[10]
  outcome: inactive
[11]
  Potency: inactive
[12]
  Potency: inactive
[20]
  Potency: inactive
[13]; parasite line A
  activity, negative = inhibition: -2.85% (inactive)
[13]; parasite line B
  activity, negative = inhibition: -0.507% (inactive)
[14]
  Potency: inactive
[15]
  Potency: inactive
[16]
  Potency: inactive
[17]
  Potency: inactive
[18]
  Potency: inactive
[19]
  Potency: inactive

## NS(=O)(=O)c1cc2c(cc1Cl)N[C@@H](CC1CCCC1)NS2(=O)=O
[1]
  outcome: inactive
[2]
  Potency: inactive
[3]
  activity change, negative = inhibition: -6.75% (inactive)
[4]
  outcome: inactive
[5]
  Potency: > 20.6 µM (inactive)
[6]
  Potency: > 20.6 µM (inactive)
[7]
  Potency: inactive
[9]
  activity change, negative = inhibition: -0.977% (inactive)
[9]; [21]
  max response: 1.17%
[9]; [22]
  max response: 1.04%
[10]
  outcome: inactive
[11]
  Potency: inactive
[12]
  Potency: inactive
[20]
  Potency: inactive
[13]; parasite line A
  activity, negative = inhibition: -0.239% (inactive)
[13]; parasite line B
  activity, negative = inhibition: 5.35% (inactive)
[14]
  Potency: inactive
[15]
  Potency: inactive
[16]
  Potency: inactive
[17]
  Potency: inactive
[18]
  Potency: inactive
[19]
  Potency: inactive
